# Experimental data taken from article PMC11006913.
# Substitutions are numbered along the chain they refer to.
# What was measured:
# Experiment in all cases: PBM; 200 nM protein, PBS
# Settings in all cases: dsDNA, one strand shown
# [1] = target: NKX2-5 (Homo sapiens, UniProt P52952 125-210, R139K)
# [2] = target: HOXA4 (Homo sapiens, UniProt Q00056 201-287, W262R)
# [3] = target: PRRX1 (Homo sapiens, UniProt P54821 80-166, F113S)
# [4] = target: HOXA4 (Homo sapiens, UniProt Q00056 201-287, R217L)
# [5] = target: HOXA4 (Homo sapiens, UniProt Q00056 201-287)
# [6] = target: HOXA4 (Homo sapiens, UniProt Q00056 201-287, W262F)
# [7] = target: PRRX1 (Homo sapiens, UniProt P54821 80-166)
# [8] = target: NKX2-5 (Homo sapiens, UniProt P52952 125-210)
# [9] = target: ALX4 (Homo sapiens, UniProt Q9H161 200-286)
# [10] = target: ALX4 (Homo sapiens, UniProt Q9H161 200-286, Q225E)
# [11] = target: T1, SIX6 (Homo sapiens, UniProt O95475 114-200, L167I)
# T1 sequence: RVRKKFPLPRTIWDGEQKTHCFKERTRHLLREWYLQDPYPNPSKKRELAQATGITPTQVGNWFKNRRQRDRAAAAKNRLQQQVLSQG
# [12] = target: T2, SIX6 (Homo sapiens, UniProt O95475 114-200, L143V)
# T2 sequence: T1 sequence with L30V, I54L
# [13] = target: T3, SIX6 (Homo sapiens, UniProt O95475 114-200, H141N)
# T3 sequence: T1 sequence with H28N, I54L
# [14] = target: T4, SIX6 (Homo sapiens, UniProt O95475 114-200, T165P)
# T4 sequence: T1 sequence with T52P, I54L
# [15] = target: T5, SIX6 (Homo sapiens, UniProt O95475 114-200, L167M)
# T5 sequence: T1 sequence with I54M
# [16] = target: T6, SIX6 (Homo sapiens, UniProt O95475 114-200, L143M)
# T6 sequence: T1 sequence with L30M, I54L
# [17] = target: T7, SIX6 (Homo sapiens, UniProt O95475 114-200, L143I)
# T7 sequence: T1 sequence with L30I, I54L
# [18] = target: T8, SIX6 (Homo sapiens, UniProt O95475 114-200, T165G)
# T8 sequence: T1 sequence with T52G, I54L
# [19] = target: T9, SIX6 (Homo sapiens, UniProt O95475 114-200, T139Q)
# T9 sequence: T1 sequence with T26Q, I54L
# [20] = target: T10, SIX6 (Homo sapiens, UniProt O95475 114-200, T165A)
# T10 sequence: T1 sequence with T52A, I54L
# [21] = target: T11, SIX6 (Homo sapiens, UniProt O95475 114-200, L167V)
# T11 sequence: T1 sequence with I54V
# [22] = target: T12, SIX6 (Homo sapiens, UniProt O95475 114-200)
# T12 sequence: T1 sequence with I54L
# [23] = target: T13, SIX6 (Homo sapiens, UniProt O95475 114-200, T165I)
# T13 sequence: T1 sequence with T52I, I54L
# [24] = target: HOXB6 (Homo sapiens, UniProt P17509 132-218, K202E)
# [25] = target: T14, NKX2-6 (Homo sapiens, UniProt A6NCS4 118-204)
# T14 sequence: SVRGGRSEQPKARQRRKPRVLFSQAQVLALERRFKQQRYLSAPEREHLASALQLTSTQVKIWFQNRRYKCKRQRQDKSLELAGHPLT
# [26] = target: T15, NKX2-6 (Homo sapiens, UniProt A6NCS4 118-204, F151L)
# T15 sequence: T14 sequence with F34L
# [27] = target: HOXB6 (Homo sapiens, UniProt P17509 132-218)
# Chain of HOXB6 (Homo sapiens, UniProt P17509 132-218) (P17509 132-218): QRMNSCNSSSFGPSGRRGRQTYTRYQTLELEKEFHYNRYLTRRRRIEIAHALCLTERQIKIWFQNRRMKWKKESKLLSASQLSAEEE
# Chain of NKX2-5 (Homo sapiens, UniProt P52952 125-210) (P52952 125-210): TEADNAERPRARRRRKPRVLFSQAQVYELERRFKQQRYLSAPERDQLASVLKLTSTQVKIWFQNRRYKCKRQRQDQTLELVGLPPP
# Chain of NKX2-5 (Homo sapiens, UniProt P52952 125-210, R139K) (P52952 125-210 R139K): as the sequence (P52952 125-210) above, with R15K counted along it
# Chain of PRRX1 (Homo sapiens, UniProt P54821 80-166) (P54821 80-166): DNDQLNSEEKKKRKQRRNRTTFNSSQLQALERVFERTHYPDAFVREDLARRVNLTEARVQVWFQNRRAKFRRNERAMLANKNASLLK
# Chain of PRRX1 (Homo sapiens, UniProt P54821 80-166, F113S) (P54821 80-166 F113S): as the sequence (P54821 80-166) above, with F34S counted along it
# Chain of HOXA4 (Homo sapiens, UniProt Q00056 201-287, W262F) (Q00056 201-287 W262F): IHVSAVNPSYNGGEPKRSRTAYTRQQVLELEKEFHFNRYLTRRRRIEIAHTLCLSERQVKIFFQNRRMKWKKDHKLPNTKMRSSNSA
# Chain of HOXA4 (Homo sapiens, UniProt Q00056 201-287) (Q00056 201-287): as the sequence (Q00056 201-287 W262F) above, with F62W counted along it
# Chain of HOXA4 (Homo sapiens, UniProt Q00056 201-287, R217L) (Q00056 201-287 R217L): as the sequence (Q00056 201-287 W262F) above, with R17L, F62W counted along it
# Chain of HOXA4 (Homo sapiens, UniProt Q00056 201-287, W262R) (Q00056 201-287 W262R): as the sequence (Q00056 201-287 W262F) above, with F62R counted along it
# Chain of HOXB6 (Homo sapiens, UniProt P17509 132-218, K202E) (P17509 132-218 K202E): as the sequence (P17509 132-218) above, with K71E counted along it
# Chain of ALX4 (Homo sapiens, UniProt Q9H161 200-286, Q225E) (Q9H161 200-286 Q225E): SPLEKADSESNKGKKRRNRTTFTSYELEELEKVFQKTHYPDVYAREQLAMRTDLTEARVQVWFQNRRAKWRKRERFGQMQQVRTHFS
# Chain of ALX4 (Homo sapiens, UniProt Q9H161 200-286) (Q9H161 200-286): as the sequence (Q9H161 200-286 Q225E) above, with E26Q counted along it
sequence,measurement,setting,value
GGCAGGAC,binding signal,[1],"8.66 upbm affinity estimate (log intensity, higher = more binding, comparable within an allelic series)"
same,binding signal,[2],"9.94 upbm affinity estimate (log intensity, higher = more binding, comparable within an allelic series)"
same,binding signal,[3],"9.23 upbm affinity estimate (log intensity, higher = more binding, comparable within an allelic series)"
same,binding signal,[4],"9.72 upbm affinity estimate (log intensity, higher = more binding, comparable within an allelic series)"
same,binding signal,[5],"9.8 upbm affinity estimate (log intensity, higher = more binding, comparable within an allelic series)"
same,binding signal,[6],"9.93 upbm affinity estimate (log intensity, higher = more binding, comparable within an allelic series)"
same,binding signal,[7],"8.98 upbm affinity estimate (log intensity, higher = more binding, comparable within an allelic series)"
same,binding signal,[8],"8.83 upbm affinity estimate (log intensity, higher = more binding, comparable within an allelic series)"
GCGTGCGA,binding signal,[1],"8.9 upbm affinity estimate (log intensity, higher = more binding, comparable within an allelic series)"
same,binding signal,[9],"7.96 upbm affinity estimate (log intensity, higher = more binding, comparable within an allelic series)"
same,binding signal,[10],"8.17 upbm affinity estimate (log intensity, higher = more binding, comparable within an allelic series)"
same,binding signal,[8],"8.92 upbm affinity estimate (log intensity, higher = more binding, comparable within an allelic series)"
GCGGCCCA,binding signal,[1],"8.95 upbm affinity estimate (log intensity, higher = more binding, comparable within an allelic series)"
same,binding signal,[11],"8.92 upbm affinity estimate (log intensity, higher = more binding, comparable within an allelic series)"
same,binding signal,[12],"8.97 upbm affinity estimate (log intensity, higher = more binding, comparable within an allelic series)"
same,binding signal,[13],"8.91 upbm affinity estimate (log intensity, higher = more binding, comparable within an allelic series)"
same,binding signal,[14],"9.19 upbm affinity estimate (log intensity, higher = more binding, comparable within an allelic series)"
same,binding signal,[15],"8.93 upbm affinity estimate (log intensity, higher = more binding, comparable within an allelic series)"
same,binding signal,[16],"8.95 upbm affinity estimate (log intensity, higher = more binding, comparable within an allelic series)"
same,binding signal,[17],"8.94 upbm affinity estimate (log intensity, higher = more binding, comparable within an allelic series)"
same,binding signal,[18],"8.87 upbm affinity estimate (log intensity, higher = more binding, comparable within an allelic series)"
same,binding signal,[19],"8.74 upbm affinity estimate (log intensity, higher = more binding, comparable within an allelic series)"
same,binding signal,[20],"8.92 upbm affinity estimate (log intensity, higher = more binding, comparable within an allelic series)"
same,binding signal,[21],"8.8 upbm affinity estimate (log intensity, higher = more binding, comparable within an allelic series)"
same,binding signal,[22],"8.92 upbm affinity estimate (log intensity, higher = more binding, comparable within an allelic series)"
same,binding signal,[23],"8.91 upbm affinity estimate (log intensity, higher = more binding, comparable within an allelic series)"
same,binding signal,[8],"8.97 upbm affinity estimate (log intensity, higher = more binding, comparable within an allelic series)"
TCACTTAA,binding signal,[1],"12.2 upbm affinity estimate (log intensity, higher = more binding, comparable within an allelic series)"
same,binding signal,[24],"9.72 upbm affinity estimate (log intensity, higher = more binding, comparable within an allelic series)"
same,binding signal,[25],"13.4 upbm affinity estimate (log intensity, higher = more binding, comparable within an allelic series)"
same,binding signal,[26],"10.6 upbm affinity estimate (log intensity, higher = more binding, comparable within an allelic series)"
same,binding signal,[8],"12.3 upbm affinity estimate (log intensity, higher = more binding, comparable within an allelic series)"
same,binding signal,[27],"10.7 upbm affinity estimate (log intensity, higher = more binding, comparable within an allelic series)"
AGCCGACA,binding signal,[1],"8.87 upbm affinity estimate (log intensity, higher = more binding, comparable within an allelic series)"
same,binding signal,[3],"9.45 upbm affinity estimate (log intensity, higher = more binding, comparable within an allelic series)"
same,binding signal,[7],"9.49 upbm affinity estimate (log intensity, higher = more binding, comparable within an allelic series)"
same,binding signal,[8],"9.05 upbm affinity estimate (log intensity, higher = more binding, comparable within an allelic series)"
